This note sets out measurements from PubChem BioAssay AID1259311 (ICCB-Longwood Screening Facility, Harvard Medical School, 2017).

SMILES strings stand for the structures. Among all 330,000 compounds or so, about 1,100 (0.33%) were called active. Only a selection was taken, and actives are over-represented in it overall. A number with no mark means an inactive call. Rule as the data show it: active = inhibition above about 85%; inactive = the rest.

This assay can be described thus: growth inhibition of S. aureus RN4220, primary screen, OD600 (AID 1259311).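 Also: plate controls were untreated cells for no effect and reference antibiotic for full effect.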 The note with it: OD600, 16 h, active compounds read high.
In the case of `N#CC(=NNc1ccc(Cl)cc1)C(=O)c1ccccc1`, the inhibition (in general, the relative decrease from the control value, in per cent) is 100% (active).
`CON=Cc1ccc(N2CCOCC2)c([N+](=O)[O-])c1`: the inhibition is 6.02%.
To `CCCCCCCCCCCCn1ccc(=N)cc1` belongs 101% (active).
To `O=C1C=C(c2ccc3ncccc3c2)CC(c2ccc(F)cc2)C1` (configuration not stated) belongs -2.12%.
The figure for `COC(=O)[C@@]1(Cc2ccc(OC)cc2)C2c3cc(C(=O)N4CCCC4)n(CCSCCO)c3CC2CN1C(=O)c1ccccc1` (some centres not stated) is 3.17%.
For the compound `Cc1nn(Cc2ccc(F)cc2)c(Cl)c1C=NNC(=O)c1cccnc1`, the inhibition was 4.34%.
To `Cc1[nH]c2ccccc2c1C=NNC(=O)CNC(=O)c1cccs1` belongs 2.5%; to `CCN(CC)S(=O)(=O)c1cccc(-c2n[nH]c(=S)n2N=Cc2ccc(OC)cc2)c1`, 15%; to `O=C(/C=C/c1ccc([N+](=O)[O-])o1)NNC(=O)c1ccc(F)cc1`, 99.6% (active).
The figure for `COc1cccc(C=NNC(=O)CSCC(=O)Nc2ccccc2)c1O` is 3.38%; for `Cc1nc2cc(NC(=O)Nc3cccc(F)c3)ccc2n1C` it is 2.6%.
The figure for `O=C(Nc1nnc(C2COc3ccccc3O2)o1)c1ccc(F)cc1` (configuration not stated) is 98.2% (active); for `COc1c(O)ccc(C=NNC(=O)c2ccc3c(c2)OCCO3)c1[N+](=O)[O-]` it is 0.97%.
As to `Cc1nnc(SCc2cc(=O)[nH]c(N3CCN(Cc4ccccc4)CC3)n2)s1`, the inhibition was 1.62%.
The figure for `C#C[C@]1(O)CCC2C3CCC4=Cc5nc6nc7ccccc7n6cc5C[C@]4(C)C3CC[C@@]21C` (some centres not stated) is -13.8%; for `COc1ccc(C=NNC(=O)C(=O)N2CCCCCC2)cc1` it is 0.0129%; for `CC(=NNC(=O)CNS(=O)(=O)c1ccc(C)cc1)c1cccc([N+](=O)[O-])c1` it is -3.24%.
For the compound `CC(C)(C)Cc1nnc(NC(=O)c2cc(-c3ccccc3)nc3ccccc23)s1`, the inhibition is -1.74%.
On to `CC(=NNC(=O)c1nnn(-c2nonc2N)c1CSc1ccc(C)cc1)c1ccco1`, for which the inhibition is 4.06%.
To `O=C(CCl)N(Cc1cccc([N+](=O)[O-])c1)c1cccc(Cl)c1` belongs 94.9% (active).
The figure for `COc1ccc2c(c1)C(=O)CC(c1ccccc1)O2` (configuration not stated) is 2.06%; for `Cc1ccc(C=NNC(=O)Cc2cccn2C)cc1` it is 1.44%.
For `O=c1c2ccccc2nc(/C=C/c2ccc(F)cc2)n1-c1ccccc1O`, the inhibition was 97.2% (active).
To `CC(C)CC(NC(=O)c1[nH]cnc1C(=O)NC(C)C(=O)OC(C)(C)C)C(=O)OC(C)(C)C` (configuration not stated) belongs 4.67%; to `C=CCn1c(CNc2ccccc2)nnc1SCC(=O)NN=Cc1ccccc1O`, 1.54%; to `NC(=NOC(=O)C(c1ccccc1)c1ccccc1)c1ccccn1`, 1.37%.
On to `COc1ccc(C=Nn2nnnc2N)c(OC)c1`, for which the inhibition is 2.12%.
